Screening data deposited in PubChem BioAssay by National Center for Advancing Translational Sciences (NCATS).
This is a sample that favours compounds with a hit; in the whole collection about 13% have one here.
Lassa entry inh – inhibitors of Lassa virus binding or cell entry. Lassa virus pseudotype entry inhibition, cell reporter. 1.2% of 300,000 active. Potency, µM (top dose mostly 37.9 µM), for the others: at the highest dose activity change, negative = inhibition, most hits filed as inhibitors; calls by dose curve; tested in HEK293 cells; also: potency is read from the fitted curve at half-maximal effect; % is scaled to controls: 0 for no effect and ±100 for the full control effect; nearly all actives have a fitted effect of over 50% in size
HCV inhibitor – blocks hepatitis C virus. 3.4% of 340,000 active. AID 651820. Potency, µM (series often up to 41.8 µM), inactives show at the highest dose activity change, negative = inhibition, most hits filed as inhibitors. Huh7.5.1 HCVcc-Cre infection, luciferase reporter, 44 h; active = well fitted inhibition curve with a large enough effect; inconclusive = small, poorly fitted or top-dose-only effect, or another doubt; inactive = no such curve, though single readings can be large or run the other way; also: potency is read from the fitted curve at half-maximal effect; % is scaled to controls: 0 for no effect and ±100 for the full control effect
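Reporter virus HCVcc-Cre (~0.5 moi) infects cells exposed to compound; seeding density 1,000 cells/well with 4 h settling beforehand. Luminescence, 15 sec read, taken 44 h post-infection following a 15 min RT substrate incubation.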
CHX counter – counter-screen for Shiga toxin inhibitors: cycloheximide protein synthesis inhibition | cell reporter, cycloheximide protein synthesis inhibition counterscreen | max response, % | 12% of 300,000 active | AID 2314; in the data active = max response mostly above about 13%, no sharp cut-off; inactive = mostly below about 14%; also: read at 38.3 µM for the half of the compounds with a filed dose; 0% is about no effect
MARV entry inh – Marburg virus entry inhibition; AID 540276; 1.8% of 300,000 active; Marburg virus pseudotyped entry inhibition, cell reporter; Potency, µM (doses to about 37.8 µM), inactives show at the highest dose activity change, negative = inhibition, hits mostly inhibitors; calls by dose curve; tested in HEK293 cells; also: potency is read from the fitted curve at half-maximal effect; % is scaled to controls: 0 for no effect and ±100 for the full control effect
Shiga inhibitor – Shiga toxin inhibition; inhibition, % at 38.7 µM; Vero cells, Shiga toxin protein synthesis inhibition reporter; 9.2% of 290,000 active; in the data active = inhibition mostly above about 28%, no sharp cut-off; inactive = mostly below about 43%; also: 0% is about no effect
FMDV inh – blocks foot and mouth disease virus. FMDV antiviral cell-based qHTS. Potency, µM (doses to about 57.9 µM), without a hit: at the top dose activity change, negative = inhibition, most hits filed as inhibitors. 1.2% of 410,000 active. AID 1159524; calls by dose curve; tested in HEK293T cells; also: read-out not given here; potency is read from the fitted curve at half-maximal effect; % is scaled to controls: 0 for no effect and ±100 for the full control effect; nearly all actives have a fitted effect of over 45% in size
* = called active by the depositor; ? = inconclusive; · = not tested or not shown; + = active, no number; ! = a repeat was not active; [ ] = another dose, or the depositor's remark.

SMILES	Lassa entry inh	HCV inhibitor	CHX counter	MARV entry inh	Shiga inhibitor	FMDV inh
Cc1ccc(-n2nnnc2SCC(=O)NCC2(N3CCCCC3)CCCCC2)c(C)c1	·	-18%	·	·	·	?
CCCc1cc(=O)[nH]c(SCC(=O)Nc2cc(S(=O)(=O)N3CCOCC3)ccc2Cl)n1	-8%[46.1 µM]	6%	·	-10%[46.1 µM]	·	20%
COc1ccc(C(=O)N(Cc2ccccc2)c2cccc(C)c2)cc1S(=O)(=O)N1CCOCC1	?	-13%	·	?	·	54%
O=C(O)CCC(=O)N1CCc2cc(S(=O)(=O)N3CCN(c4ccc(F)cc4)CC3)ccc21	·	16%	-1	0%	-19	-6%
Cc1ccc(S(=O)(=O)Cc2ccc([N+](=O)[O-])cc2)cc1	-17%	12%	-1	-14%	-13	-3%
CCc1ccc2nc(NC(=O)c3cc(C)on3)sc2c1	?	?	54*	-22%	95*	5%
CCc1ccc(C(=O)N/N=C/c2ccncc2)s1	·	13µM*	23*	·	32	56%
COc1ccc(N=Cc2nc(-c3ccccc3)oc2OC(=O)c2ccccc2)cc1	?	3%	59*	-43%	67*	43%
CN(C(=O)c1ccc2c(Cl)c3c(nc2c1)CCC3)c1ccccc1	-4%	-21%	45*	4%	94*	28%
CCN(Cc1ccccc1)C(=O)C1CCN(Cc2sccc2C)CC1	-25%	-1%	-2	3%	-4	-7%
Cc1ccc(N(CC(=O)Nc2ccc3c(c2)OCCO3)S(C)(=O)=O)cc1	22%	-2%	54*	?	60*	31%
Cc1cc(C)c2nc(NC(=O)c3cc(C)on3)sc2c1	9%	-46%	22*	0%	21	1%
Clc1ccc(SCc2cn3cccnc3n2)cc1	2%	-17%	27*	29%	97*	·
CC(C)[C@H](NC(=O)N1C[C@H]2C[C@@H](C1)c1cccc(=O)n1C2)C(=O)Nc1ccccc1F	·	?	-1	·	-7	-10%
CC1(C)Cc2ccccc2C(=NC(Cc2c[nH]c3ccccc23)C(=O)O)N1 (stereo not given)	·	10%	5	·	-2	-13%
O=C(NN=Cc1ccc(N(CCCl)CCCl)cc1Cl)c1cccnc1	?	?	·	1.6µM*	·	-27%
Cc1ccc(F)cc1NCC(=O)Nc1ccc(Br)cc1	22%	10%	31*	?	58*	66%
O=C(NC(=S)Nc1ccc2[nH]ncc2c1)c1ccccc1	-7%	?	35*	-20%	88*	14%
O=C(c1cc(=O)[nH]c2ccccc12)N1CCN(S(=O)(=O)c2ccc(Cl)cc2)CC1	·	12%	·	·	·	?
O=C(NCc1ccccc1)c1ccc(F)c(F)c1	·	25%	8	7%[46.1 µM]	-5	13%
COc1ccc(OC(=O)CSc2nnc(-c3ccc(F)cc3)o2)cc1	26%[46.1 µM]	·	·	-23%[46.1 µM]	·	-14%
O=C(CCN1CCN(CCO)CC1)N1c2ccccc2Sc2ccc(C(F)(F)F)cc21	·	13µM*	-2	-6%	-9	-5%
Cc1ccc(C(=O)Oc2oc(-c3ccco3)nc2C=Nc2ccccc2)cc1	·	·	31*	-5%	89*	·
CCCCCc1cc(O)c2c(C)cc(=O)oc2c1	?	11µM*	13*	-85%	40	0%
C/C(=N\Nc1cccc2cccnc12)c1ccc(C)cc1	·	-15%	31*	·	93*	60%
SMILES	Lassa entry inh	HCV inhibitor	CHX counter	MARV entry inh	Shiga inhibitor	FMDV inh
O=C(c1cc(COc2ccc(F)cc2F)on1)N1CCSCC1	?	1%	58*	?	85*	34%
O=C(NC(=S)Nc1ccc2ncccc2c1)c1ccccc1	?	-12%	52*	?	75*	65%
O=C(Nc1ccc(Cl)cn1)c1ccc2c(Cl)c3c(nc2c1)CCC3	·	-17%	35*	·	64*	-4%
O=C(O)c1ccc(N=Cc2nc(-c3ccco3)oc2O)cc1	·	15%	0	·	-4	-20%
COC(=O)c1ccc(COc2cccn3c(N(C)C(=O)CCC4CCCC4)c(C)nc23)cc1	·	·	·	·	·	35µM*
CN(C)CCN(C(=O)c1ccc2c(c1)CCCC2)c1nc2c(F)cccc2s1	-7%	-15%	56*	-7%	62	27%
CN(C)c1ccc(N=Cc2nc(-c3ccccc3)oc2OC(=O)c2cccc(Br)c2)cc1	5%	-14%	40*	-17%	+	-26%
Cc1ccc(S(=O)(=O)N2CCN(c3nc(CN4CCCC4)nc4sc(C)c(C)c34)CC2)cc1	·	?	·	·	·	-22%
COc1cccc(NC(=O)Nc2cccc(C)n2)c1	?	-24%	53*	4%[46.1 µM]	92*	26%
